# Results taken from publication PMC5540273 (PLoS ONE, 2017).
# Experiments:
# Settings in all cases: concentration: 1 μM, replicates: in singlicate; n = 1
# EPHA7 = test system: EPHA7
# EPHA8 = test system: EPHA8
# EPHB1 = test system: EPHB1
# EPHB2 = test system: EPHB2
# EPHB3 = test system: EPHB3
# EPHB4 = test system: EPHB4
# EPHB6 = test system: EPHB6
# ERBB2 = test system: ERBB2
# ERBB3 = test system: ERBB3
# ERBB4 = test system: ERBB4
# ERK1 = test system: T1, ERK1
# T1 construct: gene MAPK3
# ERK2 = test system: T2, ERK2
# T2 construct: gene MAPK1
# ERK3 = test system: T3, ERK3
# T3 construct: gene MAPK6
# ERK4 = test system: T4, ERK4
# T4 construct: gene MAPK4
# ERK5 = test system: T5, ERK5
# T5 construct: gene MAPK7
# ERK8 = test system: T6, ERK8
# T6 construct: gene MAPK15
# ERN1 = test system: ERN1
# FAK = test system: T7, FAK
# T7 construct: gene PTK2
# FER = test system: FER
# FES = test system: FES
# 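Note: KINOMEscan kinase panel screen.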
Structure (SMILES),%Inh (EPHA7) [%],%Inh (EPHA8) [%],%Inh (EPHB1) [%],%Inh (EPHB2) [%],%Inh (EPHB3) [%],%Inh (EPHB4) [%],%Inh (EPHB6) [%],%Inh (ERBB2) [%],%Inh (ERBB3) [%],%Inh (ERBB4) [%],%Inh (ERK1) [%],%Inh (ERK2) [%],%Inh (ERK3) [%],%Inh (ERK4) [%],%Inh (ERK5) [%],%Inh (ERK8) [%],%Inh (ERN1) [%],%Inh (FAK) [%],%Inh (FER) [%],%Inh (FES) [%]
COc1cc(Nc2nccc(N3CCC(NC(=O)Nc4cccc(C(C)=O)c4)C3)n2)cc(OC)c1OC (centres unmarked) [GSK1379753],11,16,18,0,13,6,88,2,0,19,0,0,9,15,0,0,5,0,22,0
COC(=O)Nc1nc2ccc(Oc3ccc(NC(=O)Nc4cc(C(F)(F)F)ccc4F)cc3)cc2n1C.Cl [GW692089],72,91.5,35,43,17,48,67,28,29,4,0,0,0,0,0,72,0,0,21,3
Cl.c1ccc(-c2ccc3c(Nc4ccc5[nH]ncc5c4)ccnc3c2)nc1 [GW440137],0,16,13,0,0,6,46,34,35,31,10,0,4,34,0,0,5,0,15,0
CN1CCN(CCCNc2nccc(-c3c(-c4ccc(F)cc4)nn4cc(C(F)(F)F)ccc34)n2)CC1 [GW621581],0,15,13,0,0,9,26,0,0,0,0,0,0,5,0,31,0,0,0,0
CCn1c(-c2nonc2N)nc2c(C#CC(C)(C)O)nc(OC[C@H](N)c3ccccc3)cc21 [GSK943949],0,0,8,0,0,0,28,12,0,0,0,3,0,0,0,7,4,0,0,0
CN1CCN(Cc2cccc(-c3ccc4c(Nc5ccc(Oc6ccccc6)cc5)ccnc4c3)c2)CC1 [GW578342],0,0,25,16,7,10,87,62,99.1,55,4,0,0,9,0,0,11,0,4,4
COC(=O)Nc1nc2cc(Oc3ccc(NC(=O)Nc4cc(C(F)(F)F)ccc4F)cn3)ccc2[nH]1.Cl.Cl [GW681170],82,98.2,63,78,12,55,86,22,2,2,8,0,0,1,0,95.3,0,0,23,0
O=C(Nc1cccc(-c2nn3ccccc3c2-c2ccnc(Nc3cccc(C(F)(F)F)c3)n2)c1)c1c(F)cccc1F [GSK292658],0,0,2,0,5,0,25,80,0,90,0,0,0,0,0,9,0,0,3,0
CN(C)S(=O)(=O)c1cc(-c2ccc3nccc(-c4cccc(S(N)(=O)=O)c4)c3c2)cnc1N [GSK1669921],15,27,31,0,11,16,25,15,0,0,3,0,0,0,0,40,8,0,5,14
c1ccc(-c2n[nH]cc2Nc2ccnc3ccccc23)nc1 [GW694077],11,21,18,0,1,0,0,0,4,0,0,0,7,0,0,25,22,0,0,0
